TGFb inhibitor = blocks TGF-b signaling | Potency, µM (highest dose often 46.1 µM), most hits filed as inhibitors | HepG2 CAGA-GFP TGF-b/SMAD3 reporter, GFP fluorescence, 18 h; TGF-beta stimulated, 500 pg/mL final | actives 1.2% (n = 410,000); also: nearly all actives have a fitted effect of over 65% in size
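Smad-responsive CAGA-GFP expression was quantified in HEPG2 cells exposed to compounds and 500 pg/mL final TGF-beta for 18 h at 37 degrees C; unstimulated wells defined full inhibition.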
mIDH1 inhibitor = blocks human mutant IDH1 R132H enzyme; O75874; Potency, µM (titrated, usually from 76.6 µM), usual class: inhibitors; actives 0.093% (n = 390,000); IDH1-R132H enzyme, NADPH consumption, diaphorase/resazurin fluorescence; also: nearly all actives have a fitted effect of over 65% in size
Target sequence (O75874 whole entry R132H, stated change not applied): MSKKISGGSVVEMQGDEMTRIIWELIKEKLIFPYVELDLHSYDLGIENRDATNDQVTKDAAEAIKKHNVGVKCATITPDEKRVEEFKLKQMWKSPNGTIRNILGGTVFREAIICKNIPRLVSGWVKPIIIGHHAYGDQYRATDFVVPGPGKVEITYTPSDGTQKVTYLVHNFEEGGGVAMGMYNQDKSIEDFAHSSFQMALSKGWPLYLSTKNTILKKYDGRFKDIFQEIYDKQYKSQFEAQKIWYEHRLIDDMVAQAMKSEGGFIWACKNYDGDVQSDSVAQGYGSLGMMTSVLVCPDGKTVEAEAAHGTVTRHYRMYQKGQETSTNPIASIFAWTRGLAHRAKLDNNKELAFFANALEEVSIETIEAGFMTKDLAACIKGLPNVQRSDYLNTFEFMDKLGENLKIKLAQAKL
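IDH1-R132H (0.5 ug/mL dispensed) in pH 7.5 Tris buffer was preincubated 30 min with compound, then given a substrate mix of 0.016 mM NADPH and 2 mM alpha-KG for 80 min at room temperature; remaining NADPH was read by diaphorase/resazurin fluorescence.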
LDHA inh = blocks human lactate dehydrogenase A. P00338. purified LDHA, NADH/diaphorase-resazurin fluorescence; stronger effect = lower value. activity change, % (values are at about 110 or 230 µM). actives 0.15% (n = 480,000); in the data active = activity change below about -30%; inconclusive = mostly about -25% to -30%
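Human LDH5 (2 nM) was incubated with 0.06 mM NADH and 0.2 mM pyruvate for 5 min at room temperature in Tris pH 7.4. Remaining NADH was coupled through diaphorase/resazurin, and resorufin fluorescence was read at 0 and 20 min.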
S2 tox = reduces viability in counter-screen for ATXN expression inhibitors | AID 651635 | S2 cells (HEK-293 line with an ATXN2-luciferase reporter) viability, CellTiter-Fluor protease fluorescence, 24 h | Potency, µM (titrated, usually from 56.7 µM), hits mostly cytotoxic | actives 0.49% (n = 400,000); also: nearly all actives have a fitted effect of over 40% in size
HepG2 tox = counter-screen for TGF-b inhibitors: cytotoxicity in HepG2 cells. HepG2 CAGA-GFP viability, ATP luminescence, 18 h. Potency, µM (top dose mostly 46.1 µM), usual class: cytotoxic. actives 0.76% (n = 410,000)
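CellTiter-Glo luminescence gave cytotoxicity after 18 hours at 37 degrees C. The cells were HepG2 CAGA-GFP in 1% FBS DMEM, stimulated with 500 pg/mL TGF-beta after compound addition. %Activity was normalised to no-cell wells (complete cell-killing) and DMSO (no toxicity), and curves were fitted and classified.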
ATXN2 expr inh = ATXN2 expression inhibition; Potency, µM (titrated, usually from 57 µM), hits mostly inhibitors; HEK-293 ATXN2-luciferase reporter, luminescence, 24 h; actives 0.72% (n = 360,000); also: nearly all actives have a fitted effect of over 55% in size
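qHTS (up to 57 uM final) was run with 24 h compound exposure of reporter cells at 37 °C. Each well was multiplexed: SteadyGlo luminescence measured ATXN2-luciferase expression after a fluorogenic Gly-Phe-AFC viability readout (25 uM final).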
Numbers stand for hits. In the library only some 2.2% were active in any assay of this set; here they are far more common. Unless noted, calls follow the shape of the dose curve; as a rule, active = well fitted curve in the direction sought with a large enough effect; inconclusive = small, poorly fitted or top-dose-only effect, or another doubt; inactive = no such curve, though single readings can be large; an effect the other way counts as inactive or inconclusive.

O=C(CCl)Nc1cc(SCC(O)CO)cc([N+](=O)[O-])c1 (centres undefined) was read as TGFb inhibitor 2.8µM, mIDH1 inhibitor inactive, LDHA inh inactive, S2 tox 8.9µM, HepG2 tox inactive and ATXN2 expr inh 4µM.
`O=C1NC[C@@H](Cc2ccc(O)cc2)N(CCCCC2CCCCC2)C1=O` gave LDHA inh inactive, S2 tox inactive and ATXN2 expr inh inactive.
`ClC(Cl)(c1nnnn1-c1ccccc1)c1nnnn1-c1ccccc1` gave TGFb inhibitor inconclusive, mIDH1 inhibitor inactive, LDHA inh inactive, S2 tox inconclusive, HepG2 tox 11.2µM and ATXN2 expr inh inconclusive.
`C=CCC[C@H](Cc1ccc(F)cc1)C(=O)OC[C@H](Cc1c[nH]c2ccccc12)NC(=O)[C@@H](CC=C)CC(=O)N[C@@H](CO)Cc1ccccc1` gave TGFb inhibitor inconclusive, mIDH1 inhibitor inactive, LDHA inh inactive, S2 tox 18µM, HepG2 tox 13µM and ATXN2 expr inh 16µM.
COc1ccc(NC2=NC(=S)N(c3ccccc3C)C23CCCCC3)cc1 was read as TGFb inhibitor inactive, mIDH1 inhibitor inactive, LDHA inh inactive, S2 tox inactive, HepG2 tox inactive and ATXN2 expr inh inactive.
`CCCn1nc(C(=O)Nc2nc(-c3ccccn3)cs2)c2ccccc2c1=O` gave TGFb inhibitor inconclusive, mIDH1 inhibitor inactive, LDHA inh inactive, S2 tox inactive, HepG2 tox inactive and ATXN2 expr inh 22.4µM.
Screening CN(C)c1ccc(-c2noc(C3CCN(S(=O)(=O)c4cccc(Cl)c4)CC3)n2)cc1 returned TGFb inhibitor inactive, mIDH1 inhibitor inactive, LDHA inh inactive, S2 tox inactive, HepG2 tox inactive and ATXN2 expr inh inactive.
`COc1cc(C2c3cc4c(cc3OC(NNC(N)=O)C2C)OCO4)cc(OC)c1OC` (centres undefined) gave TGFb inhibitor inconclusive, mIDH1 inhibitor inactive, LDHA inh inactive, S2 tox inactive, HepG2 tox inactive and ATXN2 expr inh inactive.
COCc1nn2c(c1-c1ccccc1)NC(=O)CC2C(=O)Nc1ccccc1C(F)(F)F (centres undefined) was read as LDHA inh inactive.
Screening COc1ccccc1-c1nnc(SC2CCc3ccccc3NC2=O)s1 (centres undefined) returned TGFb inhibitor 13µM, mIDH1 inhibitor inactive, LDHA inh inactive, S2 tox inactive, HepG2 tox inactive and ATXN2 expr inh inactive.
O=[N+]([O-])c1ccc(C=Nc2cccc3ccccc23)s1 was read as TGFb inhibitor 15.8µM, mIDH1 inhibitor inactive, LDHA inh inactive, S2 tox inconclusive, HepG2 tox 25.1µM and ATXN2 expr inh inactive.
For COc1ccnc(-n2cccc2C=O)c1C#N the results were TGFb inhibitor inactive, mIDH1 inhibitor inactive, LDHA inh inactive, S2 tox inactive, HepG2 tox inactive and ATXN2 expr inh inactive.
Screening CCOc1cc(CNC2CCCC2)cc(Cl)c1OCc1ccc(F)cc1 returned TGFb inhibitor inconclusive, mIDH1 inhibitor inactive, LDHA inh inactive, S2 tox 28µM, HepG2 tox 11µM and ATXN2 expr inh 22µM.
Screening CCCN1C(=O)C(=O)c2cc(Cl)ccc21 returned TGFb inhibitor 13µM, mIDH1 inhibitor inactive, LDHA inh inactive, S2 tox inconclusive, HepG2 tox inactive and ATXN2 expr inh inconclusive.
COc1ccc(-c2ncc(CCNC(=O)c3cccc(F)c3)[nH]2)cc1 was read as LDHA inh inactive.
Screening CC(C)CNC(=O)CCc1ccc(NC(=O)C2CCCCC2)cc1 returned LDHA inh inactive.
Screening COc1cc(NC(=O)c2csc(N)n2)cc(C(=O)Nc2cccc(C(F)(F)F)c2)c1 returned TGFb inhibitor inconclusive, mIDH1 inhibitor inactive, LDHA inh inactive, S2 tox 18µM, HepG2 tox inactive and ATXN2 expr inh inconclusive.
CCN(CC(=O)NCCc1ccc(F)cc1)Cc1nc2ccccc2c(=O)[nH]1 was read as TGFb inhibitor inactive, mIDH1 inhibitor inactive, LDHA inh inactive, S2 tox inactive and HepG2 tox inactive.
`Cc1oc2c(c1C(=O)O)C(=O)c1ccccc1C2=O` gave TGFb inhibitor 5µM, mIDH1 inhibitor inactive, LDHA inh inactive, S2 tox inactive, HepG2 tox 7.1µM and ATXN2 expr inh inactive.
`Cc1ccc(S(=O)(=O)N2CCC(=O)N(CCOCc3ccc(C(F)(F)F)cc3)CC2)cc1` gave TGFb inhibitor 11µM, mIDH1 inhibitor inactive, LDHA inh inactive, S2 tox inconclusive, HepG2 tox inactive and ATXN2 expr inh inconclusive.
For Clc1cccc(N2CCN(c3ncnc4c3nc3n4CCCCC3)CC2)c1 the results were TGFb inhibitor inconclusive, mIDH1 inhibitor inactive, LDHA inh inactive, HepG2 tox inactive and ATXN2 expr inh 18µM.
`CC12CCC=CC1C(c1ccc(Br)cc1F)N(Cc1ccccc1)C2=O` (centres undefined) gave TGFb inhibitor inconclusive and HepG2 tox inactive.
O=C(CSc1nnc(Cn2nnc3ccccc32)o1)N(Cc1ccc(F)cc1)c1ccccc1 was read as TGFb inhibitor 11µM, mIDH1 inhibitor inactive, LDHA inh inactive, S2 tox inactive, HepG2 tox inactive and ATXN2 expr inh inactive.
Screening C=C(C(=O)c1ccccc1)C(NC(C)(C)C)c1ccccc1 (centres undefined) returned TGFb inhibitor inconclusive, mIDH1 inhibitor inactive, LDHA inh inactive, S2 tox inconclusive, HepG2 tox inactive and ATXN2 expr inh 7.5µM.
Screening CC(Nc1nc2c(c(=O)n(C)c(=O)n2C)n1Cc1ccccc1Cl)c1ccccc1 (centres undefined) returned LDHA inh inactive.
Screening Cc1ccc(NC(=O)CN2C(=O)c3cccnc3Oc3ccc(Cl)cc32)cc1 returned TGFb inhibitor inactive, mIDH1 inhibitor inactive, LDHA inh inactive and HepG2 tox inactive.
Cn1c(=O)c2c(-c3ccc(Cl)cc3)n(CCc3ccccc3)cc2n(C)c1=O was read as TGFb inhibitor inconclusive, mIDH1 inhibitor inactive, LDHA inh inactive, S2 tox inactive, HepG2 tox inactive and ATXN2 expr inh inactive.
For Cc1c(Cl)cccc1N/C(SCC(=O)N1CCCCCC1)=C(/C#N)c1nc2ccccc2s1 the results were TGFb inhibitor inactive, mIDH1 inhibitor inactive, LDHA inh inactive, HepG2 tox inactive and ATXN2 expr inh inconclusive.
For O=C(Nc1ccc(-c2nc3cc(NC(=O)c4cccs4)ccc3o2)cc1)c1cccs1 the results were TGFb inhibitor inactive, mIDH1 inhibitor inactive, LDHA inh inactive, S2 tox 15.8µM, HepG2 tox inactive and ATXN2 expr inh 10µM.

From PubChem BioAssay
